High-throughput results deposited in PubChem BioAssay by National Center for Advancing Translational Sciences (NCATS).
Shown are actives, neighbours in structure and some others; about 10% of the full set was active somewhere.
PNC assembly inh: inhibitors of perinucleolar compartment assembly; PC3M PTB-GFP, PNC prevalence imaging, 16 h; stronger effect = lower value; activity change (PNC), negative = inhibition, % at 10 µM; actives 3.1% (n = 140,000);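 active = readout at or below -70, meaning at least 70% loss of cells showing the perinucleolar compartment, a nuclear body marking cancer cells; inconclusive = readout between -30 and a set limit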
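PC3M cells stably expressing PTB-GFP, 750–1000 cells/well, treated 16 h at 37 °C with compound (23 nl of library stock), in duplicate. After paraformaldehyde fixation and Hoechst stain, imaged at 20x; PNC prevalence scored by image analysis.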
HPGD inh: blocks human HPGD enzyme activity; P15428; purified HPGD, NADH fluorescence kinetic, PGE2 substrate; Potency, µM, actives largely listed as inhibitors; actives 4.3% (n = 150,000); AID 894
Target sequence (P15428 whole entry, looked up): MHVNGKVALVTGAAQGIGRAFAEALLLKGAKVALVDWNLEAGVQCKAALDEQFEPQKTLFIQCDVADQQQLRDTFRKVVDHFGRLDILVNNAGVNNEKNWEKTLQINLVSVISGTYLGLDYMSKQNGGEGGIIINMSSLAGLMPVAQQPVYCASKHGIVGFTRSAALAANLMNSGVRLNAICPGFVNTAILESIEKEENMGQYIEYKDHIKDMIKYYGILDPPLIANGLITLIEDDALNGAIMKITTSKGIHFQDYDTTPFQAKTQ
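20 nM HPGD preincubated 15 min at room temperature with compound in 50 mM Tris-HCl pH 8, 0.01% Tween 20. Started with 1 mM NAD+ and 30 uM prostaglandin E2; NADH fluorescence (360/450 nm) read 5 times over 30-s intervals, last minus first.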
IMPase inh: membrane-permeable compound that blocks inositol monophosphatase | P97697 | CHO-M1 cells, IP1 accumulation, HTRF TR-FRET ratio | inhibition (IP1 accumulation), % at 46.1 µM | 120,000 tested, under 10 active; active = well fitted curve in the direction sought with a large enough effect in the signal ratio, not every such curve was filed as active; inconclusive = small, poorly fitted or top-dose-only effect, or a change in a side signal; inactive = no such curve, though single readings can be large or run the other way; the % refers to the signal ratio;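 note: cells stimulated with carbachol in lithium chloride buffer; higher means more IMPase inhibition seen as more IP1 and lower FRET ratio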
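Cellular IMPase inhibition is scored as a rise in cytosolic IP1, detected by competitive TR-FRET between d2-labelled IP1 and a europium anti-IP1 antibody. M1-expressing CHO cells were stimulated with carbachol for 30 min at 37C, with lithium (50 mM LiCl) present in the buffer.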
ALDH1A1 block: inhibitors of human aldehyde dehydrogenase 1A1 | P00352 | Purified ALDH1A1, NADH fluorescence, propionaldehyde substrate | Potency, µM (doses to about 75.3 µM), usual class: inhibitors | actives 7.3% (n = 220,000)
Target sequence (P00352 whole entry, looked up): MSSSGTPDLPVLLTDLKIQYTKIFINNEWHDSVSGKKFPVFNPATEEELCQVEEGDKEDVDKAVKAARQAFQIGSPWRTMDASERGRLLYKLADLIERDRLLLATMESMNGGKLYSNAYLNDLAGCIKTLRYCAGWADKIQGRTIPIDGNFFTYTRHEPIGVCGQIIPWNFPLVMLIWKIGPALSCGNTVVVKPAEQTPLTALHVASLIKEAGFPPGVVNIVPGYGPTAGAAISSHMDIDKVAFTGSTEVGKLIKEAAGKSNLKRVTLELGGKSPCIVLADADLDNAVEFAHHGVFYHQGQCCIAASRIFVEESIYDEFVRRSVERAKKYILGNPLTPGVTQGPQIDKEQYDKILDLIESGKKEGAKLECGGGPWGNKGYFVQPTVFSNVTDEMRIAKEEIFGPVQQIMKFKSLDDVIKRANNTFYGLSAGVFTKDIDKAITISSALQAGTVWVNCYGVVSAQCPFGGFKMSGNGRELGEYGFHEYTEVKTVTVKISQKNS
LMNA splice mod: modulators of lamin A splicing. HeLa LMNA splicing GFP/RFP minigene ratio, 48 h. actives 0.01% (n = 200,000). Potency, µM (titrated, usually from 46.1 µM), hits mostly inhibitors; active = well fitted inhibition curve with a large enough effect in the signal ratio, with a control signal flat, not every such curve was filed as active; inconclusive = small, poorly fitted or top-dose-only effect, or effect the other way, or a change in a side signal; the % refers to the signal ratio
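S3 HeLa stable clones carrying a lamin A-EGFP splicing minigene plus DsRed2 were seeded at 600 cells/well in Opti-MEM with 2% FBS, pin-dosed and incubated 48 h at 37°C. Acumen cytometry (488 nm) gave the GFP/RFP total-intensity ratio.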
KinaseGlo FLuc: blocks Kinase-Glo luciferase, a counter-screen artifact; Potency, µM (titrated, usually from 38.3 µM), hits mostly inhibitors; Kinase-Glo luciferase, ATP luminescence, 8 min; Q27757; actives 0.28% (n = 200,000); AID 1379; active = well fitted inhibition curve with a large enough effect; inconclusive = small, poorly fitted or top-dose-only effect; note: nearly all actives have a fitted effect of over 60% in size
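Inhibition of Kinase-Glo luciferase light generation was assessed at 10 uM ATP in pH 7.2 imidazole buffer, with luminescence measured after eight minutes at ambient temperature.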
Hits are given with their value; – = inactive; ? = inconclusive; · = not tested or not shown; [ ] = dose if it differs, or a comment. Unless noted, calls come from the whole dose curve; as a rule, active = well fitted inhibition curve with a large enough effect (not every such curve was filed as active); inconclusive = small, poorly fitted or top-dose-only effect, or another doubt; inactive = no such curve, though single readings can be large or run the other way.

SMILES	PNC assembly inh	HPGD inh	IMPase inh	ALDH1A1 block	LMNA splice mod	KinaseGlo FLuc
CC(=O)NC1C(=O)N=C(SCC(=O)NCc2ccccc2)NC1=O (stereo not given)	-100.0	–	–	?	–	–
CCOC(=O)C1CCN(C(=O)c2ccc(N(C)S(C)(=O)=O)cc2)CC1	–	–	–	–	–	–
CCN1CCN(c2ncnc3c2cnn3-c2ccccc2)CC1	?	–	–	?	–	–
O=c1c2ccccc2nc(COc2ccccc2)n1/N=C/c1ccco1	–	–	–	?	–	–
CCc1ccc(-n2nc(C)c3c(C)cc(=O)n(CC(=O)Nc4ccc(OC)c(OC)c4)c32)cc1	·	·	·	·	–	·
O=C(CCN1CCCCC1)c1ccc2c(c1)OCCO2	?	–	–	0.1µM	–	–
O=C(OCC(=O)N1CCN(C(=O)c2ccco2)CC1)c1ccccc1C(=O)c1ccccc1	–	–	–	–	–	–
COc1ccc(OCC(=O)Nc2cc(-c3ccccc3F)nn2-c2ccccc2)cc1	·	·	·	·	–	·
CC1CCN(C(=O)c2c(NC(=O)c3ccccc3F)sc3c2CCC(C(C)(C)C)C3)CC1 (stereo not given)	·	·	–	·	·	·
CCOc1ccc(CCNC(=O)c2ccc3c(c2)nc2n3CCOC2)cc1OCC	·	·	·	·	–	·
Cc1cc(O)c(C(c2ccc(Cl)cc2)N2CCN(c3ccccc3)CC2)c(=O)n1Cc1ccco1 (stereo not given)	·	·	·	·	–	·
O=C(CN1C(=O)c2cccc3cccc(c23)C1=O)N1CCN(c2ccccn2)CC1	-104	–	·	–	–	–
Cc1ccc(CC(Cc2nc3ccccc3[nH]2)c2nc3ccccc3[nH]2)cc1 (stereo not given)	·	–	–	–	·	–
Cc1ccc(S(=O)(=O)N2CCCC(C(=O)N(Cc3cccs3)C3CC3)C2)cc1 (stereo not given)	?	–	–	7.08µM	?	–
COc1ccc(NC(=O)N2CCN(c3ccc([N+](=O)[O-])cc3)CC2)cc1	·	·	·	–	–	–
Nc1c(-c2cccc(Cl)c2)cnn1-c1cccc(C(F)(F)F)c1	–	12.6µM	–	–	–	–
CC[C@]1(O)C[C@@H]2CN(CCc3c([nH]c4ccccc34)[C@@](C(=O)OC)(c3cc4c(cc3OC)N(C)C3[C@]45CCN4CC=C[C@](CC)(C45)[C@@H](OC(C)=O)[C@]3(O)C(=O)OC)C2)C1 (stereo not given in full)	·	·	·	–	·	·
C[C@H]1Cc2c(COc3ccccc3)nc3c(c2CO1)CN(C(=O)c1cc(I)ccc1F)CC3	·	–	·	–[13.5 µM]	–[9.22 µM]	–[7.66 µM]
C/C(=N\NC(=O)c1ccc(NS(=O)(=O)c2cccs2)cc1)c1cccs1	·	·	·	–	–	–
CN(C)c1oc(COc2ccccc2F)nc1C#N	–	–	–	–	–	–
Nc1[nH]c(=O)nc2c1ncn2[C@H]1O[C@@H](CO)[C@@H](O)[C@@H]1O	·	–	·	–[13.5 µM]	·	–[7.66 µM]
Cc1ccc(S(=O)(=O)N2CCN(C(=O)N3CCOCC3)C2c2ccc(N(C)C)cc2)cc1 (stereo not given)	?	–	–	0.63µM	–	–
CC1CCCC(C)N1C(=O)CSc1nnnn1-c1cccc2c1CCCC2 (stereo not given)	?	–	–	28µM	–	–
CCc1ccc(NC(=O)CC(NCc2cccnc2)C(=O)O)cc1 (stereo not given)	·	·	–	·	·	·
C=CCOC(=O)C(C(C)=O)C(NC(=O)OC)c1cccc(F)c1 (stereo not given)	·	·	·	–[13.5 µM]	·	·
SMILES	PNC assembly inh	HPGD inh	IMPase inh	ALDH1A1 block	LMNA splice mod	KinaseGlo FLuc
COC(=O)c1ccc(C(=O)NC(=S)Nc2nc3c(s2)CC(C)CC3)cc1 (stereo not given)	–	–	–	?	–	–
CCCCC#CC1C=CC(Oc2ccc(OC)cc2)C(CO)O1 (stereo not given)	·	·	·	–[13.5 µM]	·	·
Cc1ccc(C)c(OCCCC(=O)Nc2ccc(N3CCOCC3)cc2)c1	-83.6	–	–	–	–	–
Cc1ccc(C(C)NC(=O)c2c(C)noc2C)cc1C (stereo not given)	–	–	–	–	–	–
Cc1cc(=O)oc(C)c1C(=O)OCC(=O)c1ccccc1	–	?	–	16µM	–	–
COc1ccc(Cl)cc1NC(=O)N1CCN(C2CCCCC2)CC1	-88	–	–	–	–	–
NNC(=O)c1ccc(Cn2cc(Cl)cn2)o1	·	·	·	–	·	·
O=C(C[n+]1ccccc1)Nc1ccccc1Br	·	·	·	1.78µM	·	–
CCS(=O)CCSc1nc2ccccc2s1 (stereo not given)	–	15.8µM	–	?	–	–
CCCc1cnc2c(c1SCc1ccc(C(F)(F)F)cc1)c(=O)n(C)c(=O)n2C	·	·	·	·	–	·
COC(=O)C1=C(C(=O)OC)[C@@H]2N(Cc3ccccc3)c3ccccc3[C@@]23C[C@@H](C(=O)OC)N(S(=O)(=O)c2c(C)noc2C)C3=N1	·	–	·	–[13.5 µM]	–[9.22 µM]	–[7.66 µM]
COc1ccc(OCCC(=O)Nc2nccs2)cc1	·	·	·	–	·	–
O=C(CCS(=O)(=O)c1cccc2nonc12)Nc1ccc(F)cc1F	·	·	·	·	–	·
C[C@H](NC(=O)c1nc[nH]c1C(=O)N[C@@H](Cc1ccccc1)C(=O)OC(C)(C)C)c1ccccc1	·	·	·	17.8µM	·	·
Cc1ccc(-c2c(C(=O)N3CCOCC3)oc(=O)c3ccccc23)cc1	?	–	–	1.6µM	–	–
O=C(c1cc2c(s1)CCCC2)N1CCN(c2ccccc2)CC1	·	·	·	22.4µM	·	·
COc1cc(CNn2c(C)n[nH]c2=S)cc(Cl)c1OCc1ccccc1	–	15.8µM	–	28.2µM	?	–
COc1ccc(S(=O)(=O)N2CCC(C(=O)N3CCc4ccccc4C3)CC2)cc1	–	35µM	–	?	?	–
Cc1cc(C(F)(F)F)n(-c2nc(C(=O)N/N=C/c3ccc(F)cc3)cs2)n1	-106	28µM	–	?	?	–
COc1ccc(C(=S)NC2CCCCC2)cc1	–	·	–	–	?	·
O=C(Nc1ccccc1)c1cnc2ccccc2n1	-113.8	–	·	–	–	–
COc1ccc(CCNC(=O)Cn2c(=O)n(-c3ccc(C)c(F)c3)c(=O)c3sccc32)cc1OC	·	·	·	6.3µM	–	–
O=C1C(Cl)=C(N2CCCCC2)C(=O)N1c1ccccc1	?	17.8µM	–	?	–	–
CN(C)CCOc1ncnc2c1oc1ccccc12	-111.7	–	–	–	–	–
O=C(c1ccco1)[C@@H]1[C@@H]2C(=O)N(c3ccc(Br)cc3)C(=O)[C@@H]2C2c3ccccc3C=CN21 (stereo not given in full)	–	?	–	11µM	–	–
COc1ccc([N+](=O)[O-])cc1NC(=O)Cc1ccccc1Cl	?	–	·	–	–	–
Nn1c(Cc2cccc3ccccc23)nnc1SCCOc1ccc(Br)cc1	–	14.1µM	·	?	?	–
COC(=O)CC1C(=O)NCCN1C(=O)CSc1nc2ccccc2s1 (stereo not given)	·	·	·	18µM	·	–
